Reference: PubChem BioAssay (Tox21)
Inconclusive results are not listed. Activity calls are given as the source filed them. Unless noted, calls follow the shape of the full dose curve.

Assays:
[1] = Nuclear factor erythroid 2-related factor 2/antioxidant responsive element (Nrf2/ARE) small molecule agonists: qHTS cell viability counter screen in human keratinocytes (AID 1919968; active = well fitted curve in the direction sought with a large enough effect in the repeat runs; an effect the other way counts as inactive or inconclusive; also: nearly all actives have a fitted effect of over 55% in size; also: potency is read from the fitted curve at half-maximal effect)
In short: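 Measured as CellTiter-Fluor fluorescence, this readout tracks cytotoxicity in the same wells as the ARE-luciferase screen. HaCaT reporter cells (1,500/well) received compounds after a 5 h pre-incubation and were exposed for 23 h.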

[2] = Nuclear factor erythroid 2-related factor 2/antioxidant responsive element (Nrf2/ARE) small molecule agonists: luciferase reporter gene qHTS assay in human keratinocytes (AID 1919969); also: nearly all actives have a fitted effect of over 35% in size; also: potency is read from the fitted curve at half-maximal effect
[3] = target: Gonadotropin-releasing hormone receptor (Homo sapiens) (UniProt P30968); assay: Human gonadotropin-releasing hormone receptor (GnRHR) small molecule agonists, calcium flux assay in GnRHR-HEK293 cells (AID 1920063); also: nearly all actives have a fitted effect of over 35% in size
In short: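 Fluorescence kinetics (480 nm excitation, 540 nm emission; 3 min, 1 s steps) report calcium mobilisation in human GnRHR-HEK293 cells in agonist mode. Dye incubation: 1 h, 37 C.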

[4] = target: KiSS-1 receptor (Homo sapiens) (UniProt Q969F8); assay: Human kisspeptin (KISS1R) small molecule agonists, calcium flux assay in KISS1R-HEK293 cells (AID 1920064; active = well fitted curve in the direction sought with a large enough effect in the repeat runs; an effect the other way counts as inactive or inconclusive)
In short: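 Measures KISS1R agonism through calcium-sensitive dye fluorescence in stably transfected HEK293 cells, read for 3 min after pin-tool compound delivery; 15-point titrations in triplicate.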

[5] = G protein-coupled receptor (GPCR) small molecule agonists, calcium flux assay: HEK293 wild type cell line counter screen (AID 1920065)
In short: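 Readout: fluorescence at 480 nm excitation/540 nm emission, sampled at 1 s intervals for 3 min. Cells had been cultured 18 h, then dye-loaded 1 h at 37 C before compound or ATP addition.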

[6] = p53 small molecule agonists, cell-based qHTS assay with human liver microsomes (AID 1963577)
In short: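 p53RE-bla reporter cells were pre-incubated 5 h at 37 C, then treated with compounds plus human liver microsomes (0.5 mg/mL final) and NADPH (0.5 mg/mL final) for 16 h at 37 C. Beta-lactamase activity was read by LiveBLAzer fluorescence after 2 h at room temperature.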

[7] = p53 small molecule agonists, cell-based qHTS assay with rat liver microsomes (AID 1963578)
In short: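 p53RE-bla cells were exposed to compounds together with rat liver microsomes (0.5 mg/mL final) and NADPH (0.5 mg/mL final) for 16 h at 37 C, then read by LiveBLAzer beta-lactamase fluorescence after 2 h at room temperature.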

[8] = p53 small molecule agonists, cell-based qHTS assay with human liver microsomes: qHTS cell viability counter screen (AID 1963579); also: nearly all actives have a fitted effect of over 45% in size; also: potency is read from the fitted curve at half-maximal effect
In short: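 p53RE-bla cells (4,000/well) were pre-incubated 5 h at 37 C, then given compounds in DMSO plus human liver microsomes (0.5 mg/mL final) and NADPH (0.5 mg/mL final) for 16 h at 37 C. Viability was read by CellTiter-Glo luminescence.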

[9] = p53 small molecule agonists, cell-based qHTS assay with rat liver microsomes: qHTS cell viability counter screen (AID 1963580); also: nearly all actives have a fitted effect of over 45% in size; also: potency is read from the fitted curve at half-maximal effect
In short: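 Viability is assessed in parallel with the p53 reporter read: HCT-116 p53RE-bla cells receive compounds plus rat microsomes and NADPH (0.5 mg/mL final apiece), incubate 16 h at 37 C, and then CellTiter-Glo luminescence is recorded.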

[10] = target: 5-hydroxytryptamine receptor 2A (Homo sapiens) (UniProt P28223); assay: 5-hydroxytryptamine receptor 2A (HTR2A) small molecule antagonists, cell-based qHTS assay (AID 1963586); also: nearly all actives have a fitted effect of over 45% in size; also: potency is read from the fitted curve at half-maximal effect
In short: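 Antagonist-mode intracellular calcium assay: DOI (4 nM) added after 5 min compound pre-incubation at room temperature to dye-loaded HTR2A-CHO cells. Fluorescence followed for 3 min, sampled every second.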

[11] = target: Muscarinic acetylcholine receptor M1 (Homo sapiens) (UniProt P11229); assay: Cholinergic receptor muscarinic 1 (CHRM1) small molecule antagonists, cell-based qHTS assay (AID 1963588); also: nearly all actives have a fitted effect of over 40% in size; also: potency is read from the fitted curve at half-maximal effect
In short: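 CHRM1-CHO calcium-flux assay, antagonist mode. Cells were seeded 18 h, dye-loaded 1 h at 37 C and given compound for 5 min at RT, then acetylcholine was added at 50nM. FDSS fluorescence was read 3 min; 15 concentrations, three runs.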

[12] = target: Muscarinic acetylcholine receptor M1 (Homo sapiens) (UniProt P11229); assay: Cholinergic receptor muscarinic 1 (CHRM1) small molecule agonists, cell-based qHTS assay (AID 1963589); also: nearly all actives have a fitted effect of over 35% in size
In short: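 Each compound was tested at 15 concentrations across three independent runs on dye-loaded CHO cells stably expressing human CHRM1, reading intracellular calcium fluorescence kinetically at 1 sec intervals.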

[13] = cAMP Responsive Elements (CRE) small molecule agonists, cell-based qHTS assay (AID 1963590)
In short: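 Cell line: CRE-bla HEK 293T; medium DMEM/10% dialyzed FBS/0.1 mM NEAA/1 mM pyruvate/25 mM HEPES; 3 h compound exposure; beta-lactamase FRET readout after 2 h substrate loading at RT.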

[14] = cAMP Responsive Elements (CRE) small molecule antagonists, cell-based qHTS assay (AID 1963591; active = well fitted inhibition curve with a large enough effect in the signal ratio in the repeat runs, not every such curve was filed as active; the % refers to the signal ratio)
In short: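 Inhibition of NKH477-driven (0.25 uM final) CRE-beta-lactamase signal in HEK293T cells, 3 h compound exposure at 37 °C, detected by FRET substrate fluorescence.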

[15] = target: Beta-2 adrenergic receptor (Homo sapiens) (UniProt P07550); assay: Adrenergic beta2 receptor (ADRB2) small molecule antagonists, cell-based qHTS assay (AID 1963592); also: series mostly up to about 92 µM; nearly all actives have a fitted effect of over 50% in size
In short: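 Cells (CHO, stable ADRB2 overexpression) incubated 18-20hr at 37C; compounds added from DMSO; agonist mix (1nM isoproterenol, 100uM IBMX, 25uM Ro-20-1724) added; 0.5hr RT; d2-cAMP and anti-cAMP-cryptate added; 1hr RT; 665/615 nm read.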

[16] = target: Beta-2 adrenergic receptor (Homo sapiens) (UniProt P07550); assay: Adrenergic beta2 receptor (ADRB2) small molecule agonists, cell-based qHTS assay (AID 1963593);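 also: CHO cells stably overexpressing human ADRB2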
In short: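 CHO cells stably over-expressing ADRB2 were plated overnight at 37C, then dosed with compounds plus a stimulation mix containing 100uM IBMX and 25uM Ro-20-1724 for 0.5hr at room temperature. cAMP was measured by HTRF competition, 1hr.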

[17] = target: D(2) dopamine receptor (Homo sapiens) (UniProt P14416); assay: Dopamine D2 receptor (DRD2) small molecule agonists, cell-based qHTS assay (AID 1963594); also: nearly all actives have a fitted effect of over 35% in size
In short: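 HEK293 cells stably expressing human DRD2, pre-treated with PDE inhibitor Ro20-1724 (0.1 mM final) and compound 10 min at room temperature, then stimulated with NKH477 (200nM […]) for 30 min. cAMP read by HTRF (665/620 nm).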

[18] = target: D(2) dopamine receptor (Homo sapiens) (UniProt P14416); assay: Dopamine D2 receptor (DRD2) small molecule antagonists, cell-based qHTS assay (AID 1963595; active = well fitted inhibition curve with a large enough effect in the signal ratio in the repeat runs, with a control signal flat; the % refers to the signal ratio; also: potency is read from the fitted curve at half-maximal effect)
In short: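 HEK293 cells stably expressing DRD2, preincubated with 0.1 mM Ro20-1724 and compounds 10 min, were stimulated with 200 nM NKH477 plus 12 nM quinpirole for 30 min at room temperature; cAMP measured by HTRF (665/620 nm).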

[19] = target: 5-hydroxytryptamine receptor 2A (Homo sapiens) (UniProt P28223); assay: 5-hydroxytryptamine receptor 2A (HTR2A) small molecule agonists, cell-based qHTS assay (AID 1963587); also: nearly all actives have a fitted effect of over 30% in size
In short: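 CHO cells stably expressing human HTR2A, plated 18 h, loaded with calcium dye 1 h at 37 C. Agonist mode: compounds added and intracellular calcium fluorescence recorded kinetically for 2 min at 1 sec intervals.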

[20] = p53 small molecule agonists, cell-based qHTS assay (AID 1963582; active = well fitted activation curve with a large enough effect in the signal ratio in the repeat runs, not every such curve was filed as active; the % refers to the signal ratio)
In short: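 Compounds are pin-transferred in DMSO onto p53RE-bla cells and incubated 16 h at 37 C. The B/G FRET beta-lactamase substrate is then applied for 2 h at RT and fluorescence recorded.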

Measured: Potency

Sequence of Muscarinic acetylcholine receptor M1 (Homo sapiens) (P11229 whole entry, looked up): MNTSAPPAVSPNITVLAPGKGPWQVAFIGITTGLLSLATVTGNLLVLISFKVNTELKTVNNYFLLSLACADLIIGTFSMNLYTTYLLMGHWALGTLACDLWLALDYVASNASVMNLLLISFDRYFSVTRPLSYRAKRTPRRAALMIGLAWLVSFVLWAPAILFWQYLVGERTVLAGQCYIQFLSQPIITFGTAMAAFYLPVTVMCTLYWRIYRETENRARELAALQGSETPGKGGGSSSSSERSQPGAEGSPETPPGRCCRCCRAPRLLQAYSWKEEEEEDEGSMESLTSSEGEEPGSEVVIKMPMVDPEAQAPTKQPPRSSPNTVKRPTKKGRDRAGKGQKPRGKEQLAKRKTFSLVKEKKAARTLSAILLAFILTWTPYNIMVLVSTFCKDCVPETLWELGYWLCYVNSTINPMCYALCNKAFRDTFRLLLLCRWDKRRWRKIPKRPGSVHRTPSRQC
Sequence of 5-hydroxytryptamine receptor 2A (Homo sapiens) (P28223 whole entry, looked up): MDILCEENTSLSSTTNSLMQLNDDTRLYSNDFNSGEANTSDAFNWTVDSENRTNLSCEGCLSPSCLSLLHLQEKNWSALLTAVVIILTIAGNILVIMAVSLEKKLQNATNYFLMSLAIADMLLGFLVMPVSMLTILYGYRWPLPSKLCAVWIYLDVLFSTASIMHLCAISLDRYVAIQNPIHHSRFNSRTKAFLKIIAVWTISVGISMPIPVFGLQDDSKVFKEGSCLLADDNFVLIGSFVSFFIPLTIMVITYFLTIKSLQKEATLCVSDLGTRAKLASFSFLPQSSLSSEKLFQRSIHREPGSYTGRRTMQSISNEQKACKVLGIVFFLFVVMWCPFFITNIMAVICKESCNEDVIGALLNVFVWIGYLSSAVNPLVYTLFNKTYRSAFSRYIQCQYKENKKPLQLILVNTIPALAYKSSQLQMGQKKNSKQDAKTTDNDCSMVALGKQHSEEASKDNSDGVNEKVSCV
Sequence of D(2) dopamine receptor (Homo sapiens) (P14416 whole entry, looked up): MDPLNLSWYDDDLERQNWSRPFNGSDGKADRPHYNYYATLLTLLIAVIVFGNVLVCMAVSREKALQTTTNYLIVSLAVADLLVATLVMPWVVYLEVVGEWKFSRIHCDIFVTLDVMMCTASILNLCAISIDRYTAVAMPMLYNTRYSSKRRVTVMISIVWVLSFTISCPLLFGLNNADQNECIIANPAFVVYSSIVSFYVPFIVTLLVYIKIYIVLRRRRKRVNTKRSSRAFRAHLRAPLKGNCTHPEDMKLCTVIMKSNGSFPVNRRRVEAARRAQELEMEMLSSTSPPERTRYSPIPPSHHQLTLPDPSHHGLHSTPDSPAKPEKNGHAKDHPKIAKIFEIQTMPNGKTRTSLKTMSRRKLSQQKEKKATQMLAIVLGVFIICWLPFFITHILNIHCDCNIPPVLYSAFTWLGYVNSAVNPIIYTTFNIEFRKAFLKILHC
Sequence of Beta-2 adrenergic receptor (Homo sapiens) (P07550 whole entry, looked up): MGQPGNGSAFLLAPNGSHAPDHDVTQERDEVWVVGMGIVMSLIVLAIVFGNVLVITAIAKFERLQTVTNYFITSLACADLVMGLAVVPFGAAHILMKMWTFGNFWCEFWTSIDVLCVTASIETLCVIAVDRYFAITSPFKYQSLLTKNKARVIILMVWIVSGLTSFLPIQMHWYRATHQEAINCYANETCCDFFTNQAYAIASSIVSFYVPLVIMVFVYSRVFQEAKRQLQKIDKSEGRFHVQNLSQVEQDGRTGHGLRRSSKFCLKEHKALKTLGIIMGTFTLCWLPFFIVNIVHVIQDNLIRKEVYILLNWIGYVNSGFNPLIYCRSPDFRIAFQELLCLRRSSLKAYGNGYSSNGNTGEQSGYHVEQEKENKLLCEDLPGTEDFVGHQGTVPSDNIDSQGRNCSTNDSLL
Sequence of KiSS-1 receptor (Homo sapiens) (Q969F8 whole entry, looked up): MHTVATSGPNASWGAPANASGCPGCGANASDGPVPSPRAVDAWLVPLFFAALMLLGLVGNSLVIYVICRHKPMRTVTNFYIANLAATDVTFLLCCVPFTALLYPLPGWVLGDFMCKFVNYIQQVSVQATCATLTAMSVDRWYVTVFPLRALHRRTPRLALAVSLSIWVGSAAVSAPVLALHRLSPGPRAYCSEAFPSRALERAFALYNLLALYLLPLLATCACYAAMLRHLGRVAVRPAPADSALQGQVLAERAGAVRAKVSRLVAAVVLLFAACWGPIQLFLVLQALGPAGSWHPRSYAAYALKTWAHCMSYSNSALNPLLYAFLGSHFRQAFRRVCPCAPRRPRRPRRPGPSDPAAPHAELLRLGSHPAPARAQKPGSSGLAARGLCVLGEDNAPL
Sequence of Gonadotropin-releasing hormone receptor (Homo sapiens) (P30968 whole entry, looked up): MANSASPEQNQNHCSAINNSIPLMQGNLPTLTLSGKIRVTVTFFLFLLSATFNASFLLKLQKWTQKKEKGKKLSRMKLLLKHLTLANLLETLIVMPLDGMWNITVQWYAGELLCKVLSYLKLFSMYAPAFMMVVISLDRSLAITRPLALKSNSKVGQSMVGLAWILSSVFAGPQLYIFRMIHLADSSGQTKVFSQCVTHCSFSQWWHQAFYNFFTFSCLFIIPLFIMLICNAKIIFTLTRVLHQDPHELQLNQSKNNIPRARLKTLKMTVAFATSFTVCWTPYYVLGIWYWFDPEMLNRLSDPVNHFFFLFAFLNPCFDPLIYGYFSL

CN1CN(C)CN(C)C1
not listed: [19] | [20]
inactive: all other assays above

Cc1c(Cl)cccc1Nc1ccccc1C(=O)O
active: [10] 16.3 µM | [11] 4.6 µM
not listed: [13] | [14] | [20]
inactive: all other assays above

C[C@@H]1C[C@H]2[C@@H]3CCC4=CC(=O)C=C[C@]4(C)[C@@]3(F)[C@@H](O)C[C@]2(C)[C@@]1(O)C(=O)CO
not listed: [10] | [11] | [12] | [16] | [19] | [20]
inactive: all other assays above

CC(=O)Oc1ccc(C(C)=O)cc1
not listed: [9]
inactive: all other assays above

CCCCCCCCCCCC(=O)N(CC)CC
not listed: [14] | [16] | [19] | [20]
inactive: all other assays above

O=C(c1ccc(O)cc1)c1ccc(O)cc1
not listed: [13] | [20]
inactive: all other assays above

ICCc1ccccc1
active: [2] 67.2 µM | [8] 28.3 µM
not listed: [14] | [16] | [20]
inactive: all other assays above

CC1=C(/C=C/C(C)=C/C=C/C(C)=C\C(=O)O)C(C)(C)CCC1
active: [2] 68.8 µM
inactive: [1] | [3] | [4] | [5] | [6] | [7] | [8] | [9] | [14] | [18]

CCCCC1=NC2(CCCC2)C(=O)N1Cc1ccc(-c2ccccc2-c2nn[nH]n2)cc1
not listed: [10] | [11] | [12] | [13] | [14] | [16] | [19] | [20]
inactive: all other assays above

Cc1cc(S(=O)(=O)O)ccc1N=Nc1c(O)ccc2ccccc12
active: [1] 43.3 µM
not listed: [15] | [16] | [20]
inactive: all other assays above

CCCCCCCCCCCCc1ccc(O)cc1
active: [1] 27.3 µM | [9] 40.8 µM | [18] 61.1 µM
not listed: [11] | [12] | [13] | [14] | [16] | [20]
inactive: all other assays above

O=CN1CCCCC1
not listed: [11] | [15] | [16] | [17] | [20]
inactive: all other assays above

C=C(C)C(=O)OCCN(CC)CC
not listed: [10] | [16] | [20]
inactive: all other assays above

O=C(O)c1cc(N=Nc2ccc([N+](=O)[O-])cc2)ccc1O
active: [1] 26.8 µM
not listed: [13] | [14] | [16] | [20]
inactive: all other assays above

NNc1nc(-c2ccc([N+](=O)[O-])cc2)cs1
active: [1] 30.6 µM | [2] 30.6 µM
not listed: [13] | [14] | [15] | [17] | [20]
inactive: all other assays above

O=C(Nc1ccccc1)c1cc([N+](=O)[O-])ccc1Cl
active: [2] 61.1 µM
not listed: [13] | [14] | [15] | [16] | [20]
inactive: all other assays above
